Assay results from PubChem BioAssay (NCATS).
Records with an inconclusive call do not appear. A number with no mark means an inactive call. Activity calls are given as the source filed them. Calls come from the whole dose curve; as a rule, active = well fitted curve in the direction sought with a large enough effect; inconclusive = small, poorly fitted or top-dose-only effect, or another doubt; inactive = no such curve, though single readings can be large; an effect the other way counts as inactive or inconclusive.

Key:
[1] = Quantitative High-Throughput drug screen in 47 multiple myeloma cell lines against the NCATS MIPE library collection: KMS20_JCRB cell viability assay (AID 1918973); note: nearly all actives have a fitted effect of over 45% in size
In short: (§1)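 CellTiter-Glo luminescence (ATP) after 48 h compound exposure, 37C/5% CO2; 500 cells/well; MIPE 4.0 approved/investigational drugs pinned in; DMSO = 100%, media only = 0% viability.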

[2] = Quantitative High-Throughput drug screen in 47 multiple myeloma cell lines against the NCATS MIPE library collection: KMS21BM_JCRB cell viability assay (AID 1918974); conditions: ATP luminescence, 48 h; viability: at 45.8 µM (top of the series) unless noted
In short: as §1

[3] = Quantitative High-Throughput drug screen in 47 multiple myeloma cell lines against the NCATS MIPE library collection: MMM1_PLB cell viability assay (AID 1918976); note: nearly all actives have a fitted effect of over 35% in size
In short: (§2)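 ATP-based CellTiter-Glo luminescence after 48 h drug exposure (37 °C, 5% CO2) of 500 myeloma cells per well. DMSO-only wells set 100% viability, media-only wells 0%; MIPE 4.0 library added by pin tool.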

[4] = Quantitative High-Throughput drug screen in 47 multiple myeloma cell lines against the NCATS MIPE library collection: MOLP8_DSMZ cell viability assay (AID 1918977); note: nearly all actives have a fitted effect of over 45% in size
In short: as §2

[5] = Quantitative High-Throughput drug screen in 47 multiple myeloma cell lines against the NCATS MIPE library collection: OCIMY1_PLB cell viability assay (AID 1918979); note: nearly all actives have a fitted effect of over 35% in size
In short: as §2

[6] = Quantitative High-Throughput drug screen in 47 multiple myeloma cell lines against the NCATS MIPE library collection: MM1S_ATCC cell viability assay (AID 1918980); note: nearly all actives have a fitted effect of over 45% in size
In short: as §2

[7] = Quantitative High-Throughput drug screen in 47 multiple myeloma cell lines against the NCATS MIPE library collection: MM1R_ATCC cell viability assay (AID 1918981); note: nearly all actives have a fitted effect of over 35% in size
In short: as §2

[8] = Quantitative High-Throughput drug screen in 47 multiple myeloma cell lines against the NCATS MIPE library collection: LP1_DSMZ cell viability assay (AID 1918982); note: nearly all actives have a fitted effect of over 35% in size
In short: as §2

[9] = Quantitative High-Throughput drug screen in 47 multiple myeloma cell lines against the NCATS MIPE library collection: KMS28PE_JCRB cell viability assay (AID 1918983); note: nearly all actives have a fitted effect of over 35% in size
In short: as §2

[10] = Quantitative High-Throughput drug screen in 47 multiple myeloma cell lines against the NCATS MIPE library collection: KMS34_JCRB cell viability assay (AID 1918985); note: nearly all actives have a fitted effect of over 40% in size
In short: as §2

[11] = Quantitative High-Throughput drug screen in 47 multiple myeloma cell lines against the NCATS MIPE library collection: OCIMY7_PLB cell viability assay (AID 1918987); note: nearly all actives have a fitted effect of over 65% in size
In short: as §2

[12] = Quantitative High-Throughput drug screen in 47 multiple myeloma cell lines against the NCATS MIPE library collection: OCIMY5_PLB cell viability assay (AID 1918988); note: nearly all actives have a fitted effect of over 65% in size
In short: as §2

[13] = Quantitative High-Throughput drug screen in 47 multiple myeloma cell lines against the NCATS MIPE library collection: OPM1_PLB cell viability assay (AID 1918989); note: nearly all actives have a fitted effect of over 40% in size
In short: as §2

[14] = Quantitative High-Throughput drug screen in 47 multiple myeloma cell lines against the NCATS MIPE library collection: SKMM1_PLB cell viability assay (AID 1919863); conditions: SKMM1 myeloma viability, CellTiter-Glo ATP, 48 h; viability: stronger effect = lower value; note: nearly all actives have a fitted effect of over 35% in size
In short: as §2

[15] = Quantitative High-Throughput drug screen in 47 multiple myeloma cell lines against the NCATS MIPE library collection: U266_ATCC cell viability assay (AID 1919864); note: nearly all actives have a fitted effect of over 35% in size
In short: as §2

[16] = Quantitative High-Throughput drug screen in 47 multiple myeloma cell lines against the NCATS MIPE library collection: XG6_PLB cell viability assay (AID 1919865); note: nearly all actives have a fitted effect of over 40% in size
In short: as §2

[17] = Quantitative High-Throughput drug screen in 47 multiple myeloma cell lines against the NCATS MIPE library collection: XG1_PLB cell viability assay (AID 1919866); note: nearly all actives have a fitted effect of over 35% in size
In short: as §2

[18] = Quantitative High-Throughput drug screen in 47 multiple myeloma cell lines against the NCATS MIPE library collection: NCIH929_DSMZ cell viability assay (AID 1918978); note: nearly all actives have a fitted effect of over 35% in size
In short: as §2

[19] = Quantitative High-Throughput drug screen in 47 multiple myeloma cell lines against the NCATS MIPE library collection: L363_DSMZ cell viability assay (AID 1918984); note: nearly all actives have a fitted effect of over 40% in size
In short: as §2

[20] = Quantitative High-Throughput drug screen in 47 multiple myeloma cell lines against the NCATS MIPE library collection: KMS26_JCRB cell viability assay (AID 1918975); note: nearly all actives have a fitted effect of over 45% in size
In short: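 qHTS of the MIPE 4.0 collection: 500 myeloma cells/well, 48 h drug exposure at 37C in 5% CO2, then CellTiter-Glo for 5 min at room temperature before luminescence reading.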
Potency is the fitted concentration of half-maximal effect.

SMILES | Potency [1] | Potency [2] | Potency [3] | Potency [4] | Potency [5] | Potency [6] | Potency [7] | Potency [8] | Potency [9] | Potency [10] | Potency [11] | Potency [12] | Potency [13] | Potency [14] | Potency [15] | Potency [16] | Potency [17] | Potency [18] | Potency [19] | Potency [20]
O=C(NCCCNc1nc(Nc2cccc(NC(=O)N3CCCC3)c2)ncc1I)c1cccs1 | 3320 nM (active) | inactive | 23500 nM (active) | 5260 nM (active) | 18700 nM (active) | 18700 nM (active) | 20900 nM (active) | 18700 nM (active) | 18700 nM (active) | 1050 nM (active) | 1870 nM (active) | 13200 nM (active) | 3720 nM (active) | 20900 nM (active) | 18700 nM (active) | 1320 nM (active) | 1050 nM (active) |  |  | 
COc1cc(C(C)C)c2c(c1)S(=O)(=O)N(COc1cc(=O)n3cccc(OCCN4CCCCC4)c3n1)C2=O | 18700 nM (active) | 18700 nM (active) |  |  | inactive | 11800 nM (active) |  |  |  |  | 11800 nM (active) |  | 23500 nM (active) |  |  | 833 nM (active) | 2090 nM (active) | 20900 nM (active) | 18700 nM (active) | 
CC[C@@H]1C(=O)N(C)c2cnc(Nc3ccc(C(=O)NC4CCC(N5CCN(CC6CC6)CC5)CC4)cc3OC)nc2N1C(C)C (stereo partly drawn) | 4180 nM (active) | 935 nM (active) | 7430 nM (active) | 3720 nM (active) | 264 nM (active) | 1320 nM (active) |  |  | 209 nM (active) | 105 nM (active) | 833 nM (active) | 74.3 nM (active) | 166 nM (active) | 2350 nM (active) | 5900 nM (active) | 209 nM (active) | 18.7 nM (active) |  | 14.8 nM (active) | 5260 nM (active)
O=C(Nc1ncc(-c2cc(C(F)F)nn2-c2c(Cl)cccc2Cl)s1)C1CC1 | 469 nM (active) |  | 2640 nM (active) | 2090 nM (active) | 743 nM (active) | 1480 nM (active) | 1320 nM (active) | 1050 nM (active) | 935 nM (active) | 264 nM (active) | 166 nM (active) | 296 nM (active) | 418 nM (active) | 332 nM (active) | 2960 nM (active) | 187 nM (active) | 105 nM (active) | 2640 nM (active) | 235 nM (active) | 2640 nM (active)
